Test results from PubChem BioAssay (NCATS).
Records with an inconclusive call do not appear. Active and inactive are the calls of the source. Unless noted, the call rests on the fitted dose curve; in most records, active means well fitted curve in the direction sought with a large enough effect; inconclusive means small, poorly fitted or top-dose-only effect, or another doubt; inactive means no such curve, though single readings can be large; an effect the other way counts as inactive or inconclusive.

What was measured:
[1] = Cell Viability - BJ (AID 421; calls by dose curve;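 further: potency means the concentration at half of the fitted maximal effect; cells exposed to compound for 40 hours at 37 °C before readout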); details: BJ fibroblast viability, qHTS
In short: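 Cytotoxicity in human BJ foreskin fibroblasts is scored as loss of cellular ATP after a 40-hour exposure, measured by luciferase luminescence. Controls are DMSO and 100 uM tamoxifen.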

[2] = Cell Viability - Jurkat (AID 426;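 active means dose-dependent loss of cell ATP signal giving a full or clear fitted curve, ranked by lower potency value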;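 further: potency means the concentration at half of the fitted maximal effect; cells exposed to compound for 40 hours at 37 °C before ATP read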); details: qHTS
In short: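 Cells of the human T-cell leukemia line Jurkat (E6-1) are seeded at 5000 per well, treated with compound across a concentration range for 40 hours at 37 °C, then lysed with CellTiter-Glo; luminescence reports ATP.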

[3] = Cell Viability - Hek293 (AID 427;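 active means compounds whose dose-response curve shows a full or clear partial loss of cell viability, called from curve shape rather than a numeric limit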;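 further: potency means the concentration at half of the fitted maximal effect; cells exposed to compound for 40 hours at 37 °C before reading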); details: qHTS
In short: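 qHTS, human embryonic kidney (adenovirus-transformed) cells; 40 hr cpd, 37 °C; CellTiter-Glo ATP luminescence. Norm: DMSO = 0, 100 uM tamoxifen = 100% inhibition. Hill-fit AC50.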

[4] = Cell Viability - HepG2 (AID 433; calls by dose curve;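 further: potency means the concentration at half of the fitted maximal effect; potency for ATP loss meaning cytotoxicity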); details: qHTS
In short: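 Cytotoxicity is scored as loss of intracellular ATP in HepG2 cells exposed to compounds for 40 h. Concentration-response curves, normalized to DMSO and 100 uM tamoxifen, give AC50 values.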

[5] = Cell Viability - MRC5 (AID 434; calls by dose curve;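 further: potency means the concentration at half of the fitted maximal effect; potency reflects cytotoxicity seen as loss of intracellular ATP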); details: MRC5 lung fibroblast viability, qHTS
In short: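 Decrease in intracellular ATP, quantified by luciferase light output, reflects compound toxicity toward MRC5 cells exposed for 40 hr in complete culture medium. Concentration-response curves, scaled between DMSO and 100 uM tamoxifen, gave AC50 values.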

[6] = Cell Viability - SK-N-SH (AID 435; calls by dose curve;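 further: potency means the concentration at half of the fitted maximal effect; compound exposure lasted 40 h at 37 °C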); details: SK-N-SH neuroblastoma cell viability qHTS
In short: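 Cells seeded at 1500 per well and incubated 5 hr at 37 °C. Compound added, then 40 hr at 37 °C. CellTiter-Glo added, 20 min at room temperature, luminescence read.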

[7] = target: Mitogen-activated protein kinase 10 (Mus musculus) (UniProt Q61831); assay: JNK3 AlphaScreen Assay (AID 530; active means well fitted curve in either direction with a large enough effect, not every such curve was filed as active;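 further: kinase came from lysate of stimulated human HepG2 cells; signal reports phosphorylation of biotinylated GST-cJun 1-79 at Ser73 with 10 µM ATP; on the % scale 0 is the no-effect control and ±100 the full control effect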)
In short: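 Phosphorylation of biotinylated GST-cJun(1-79) at Ser73 is measured by AlphaScreen proximity luminescence. Enzyme is JNK3 in HepG2 lysates activated with interleukin-1beta and tumor necrosis factor alpha; ATP is 10 uM final.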

[8] = Cell Viability - N2a (AID 540); details: N2a mouse neuroblastoma cell viability; at 92.2 µM (top of the series);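 further: cells exposed to compound for 40 h at 37 °C; plate controls were DMSO alone for no effect and tamoxifen control for full effect; nearly all actives have a fitted effect of over 45% in size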
In short: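 Cytotoxicity was scored as loss of cellular ATP in N2a cells, a mouse neuroblastoma line. Compounds are applied in a qHTS concentration series for 40 hr at 37 °C.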

[9] = Cell Viability - NIH 3T3 (AID 541); details: NIH 3T3 cell viability, qHTS; at 92.2 µM (top of the series);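 further: plate controls were DMSO alone for no effect and tamoxifen positive control for full effect; nearly all actives have a fitted effect of over 25% in size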
In short: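 Cells seeded at 1000/well, rested 5 hr at 37 °C, then dosed and incubated 40 hr at 37 °C. CellTiter-Glo added, 20 min room temperature, luminescence read. AC50 by Hill fit.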

[10] = Cell Viability - HUV-EC-C (AID 542); further: on the % scale 0 is the no-effect control and ±100 the full control effect; nearly all actives have a fitted effect of over 35% in size
In short: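 Cells were seeded at 1000 per well and incubated 5 hr at 37 °C before compound addition. After 40 hr at 37 °C, CellTiter-Glo reagent was added for 20 min and luminescence read. AC50 values came from Hill-equation modelling.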

[11] = Cell Viability - H-4-II-E (AID 543); further: on the % scale 0 is the no-effect control and ±100 the full control effect; nearly all actives have a fitted effect of over 35% in size
In short: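 Cells seeded at 1500 per well and rested 5 hr; compounds added; 40 hr incubation at 37 °C; CellTiter-Glo added, 20 min at room temperature; luminescence read. Hill-equation fits gave AC50.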

[12] = Cell Viability - SH-SY5Y (AID 544);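 further: 0% = DMSO alone and -100% = 100 µM tamoxifen; nearly all actives have a fitted effect of over 55% in size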
In short: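 Cells were plated at 1500 per well and allowed 5 hr at 37 °C. Compounds were added across a concentration range and incubated 40 hr at 37 °C. CellTiter-Glo was added for 20 min at room temperature before luminescence reading.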

[13] = Cell Viability - Renal Proximal Tubule (AID 545);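 further: 0% = DMSO only and -100% = 100 µM tamoxifen; nearly all actives have a fitted effect of over 40% in size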
In short: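 Cytotoxicity is scored as a concentration-dependent drop in cellular ATP in primary rat renal proximal tubule cells exposed for 40 hr. AC50 derives from Hill modelling.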

[14] = Cell Viability - Mesenchymal (AID 546);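 further: cells exposed to compound for 40 hours before reading; 0% = DMSO only and -100% = 100 µM tamoxifen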
In short: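 In this qHTS cytotoxicity format, glomerulus-derived human mesenchymal kidney cells received compound for 40 hr, then luciferase-based ATP quantitation. Concentration-response data were fitted with the Hill equation.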

[15] = Cellular Toxicity (caspase-3) Jurkat (AID 655);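 further: cells exposed to compound for 16 h at 37 °C before reading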
In short: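 Caspase 3/7 activation is scored as increased luminescence in Jurkat cells cultured with compound for 16 hours in complete medium. AC50 values come from Hill fits of qHTS concentration-response data normalized to DMSO and 100 uM tamoxifen controls.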

[16] = Cellular Toxicity (caspase-3) HUV-EC-C (AID 656);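 further: 0% = DMSO basal and 100% = 100 µM tamoxifen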
In short: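 Read-out: luminescence proportional to caspase 3/7 activity, measured 20 min after adding Caspase-Glo 3/7 reagent. Cells (HUV-EC-C) had received compound for 16 hr at 37°C. Increases relative to DMSO and 100 uM tamoxifen gave concentration-response AC50 values.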

[17] = Cellular Toxicity (caspase-3) SHSY5Y (AID 657)
In short: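 Cells plated and incubated 5 h at 37 °C, dosed over a concentration range, incubated 16 h, then given Caspase-Glo 3/7 reagent for 1 h at room temperature before luminescence reading. Staurosporine (10 uM) defined full stimulation.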

[18] = Cellular Toxicity (caspase-3) BJ (AID 658);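 further: 0% = DMSO basal and 100% = 10 µM staurosporine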
In short: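 Plated BJ cells (1000/well) rested 5 hr, received compound for 16 hr at 37 °C, then Caspase-Glo 3/7 reagent for 1 hr at room temperature before luminescence reading.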

[19] = Cellular Toxicity (caspase-3) MRC-5 (AID 659);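 further: 0% = DMSO basal and 100% = 10 µM staurosporine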
In short: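 Apoptosis readout in MRC-5 cells: luciferase light generated after caspase 3/7 cleaves a peptide-aminoluciferin substrate, measured post 16 hr compound incubation at 37 °C.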

[20] = Cellular Toxicity (caspase-3) Mesangial (AID 660);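 further: cells exposed to compound for 16 h before the caspase read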
In short: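 Seed cells derived from normal human renal glomeruli, incubate 5 h, add compounds across concentrations and incubate 16 h at 37 °C. Caspase 3/7 activation is then quantified by luciferase light, with AC50 derived by Hill modeling.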

[21] = Cellular Toxicity (caspase-3) SK-N-SH (AID 661);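 further: 0% = DMSO basal and 100% = 10 µM staurosporine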
In short: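 Cells were seeded and incubated 5 hr at 37 °C, dosed with compound over a concentration range for 16 hr, then given Caspase-Glo 3/7 reagent for 1 hr at room temperature before luminescence reading.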

[22] = Cellular Toxicity (caspase-3) H-4-II-E (AID 663);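 further: cells exposed to compound for 16 hr before readout; 0% = DMSO basal and 100% = 100 µM tamoxifen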
In short: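 Caspase 3/7 activation measured in H-4-II-E cells in complete culture medium after 16 hr treatment at 37 °C, using luciferase-coupled substrate readout; AC50 values come from Hill-equation fits of normalized concentration-response data.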

[23] = Cellular Toxicity (caspase-3) Hek293 (AID 664);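 further: cells exposed to compound for 16 h at 37 °C before readout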
In short: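 qHTS, HEK293 (human embryonic kidney), 16 h cpd exposure in complete medium. Caspase-3/7 activation = luminescence increase; normalized to DMSO/100 uM tamoxifen; Hill-fit AC50.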

[24] = Cellular Toxicity (caspase-3) N2a (AID 665);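 further: compound exposure lasted 16 h at 37 °C before readout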
In short: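 Caspase-3/7 activation, measured as increased luminescence from aminoluciferin release, is quantified in mouse N2a cells exposed to compounds for 16 h. Values are normalized to DMSO and 10 uM staurosporine, with AC50 derived by Hill modelling.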

[25] = Cellular Toxicity (caspase-3) NIH 3T3 (AID 666);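 further: caspase signal read after 16 h compound exposure; 0% = DMSO basal and 100% = 100 µM tamoxifen stimulation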
In short: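 Cells were plated at 1000 per well and incubated 5 hr at 37°C, then compound was added for 16 hr. Caspase-Glo 3/7 reagent followed for 20 min at room temperature before luminescence was read.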

[26] = Cellular Toxicity (caspase-3) Renal Proximal Tubule (AID 667);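 further: cells exposed to compound for 16 hours at 37 °C before detection; 0% = DMSO basal and 100% = 10 µM staurosporine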
In short: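 In qHTS format, rat primary proximal tubule cells seeded at 1000 per well are exposed to compounds for 16 hours at 37 °C. An increase in Caspase-Glo 3/7 luminescence indicates caspase activation.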

Cc1ccccc1O
inactive: Potency [1] > 92 µM | Potency [2] > 92 µM | Potency [3] > 92 µM | Potency [4] > 92 µM | Potency [5] > 92 µM | Potency [6] > 92 µM | outcome [7] | activity change, negative = cytotoxicity [8] 4.57% | activity change, negative = cytotoxicity [9] 8.87% | outcome [10] | outcome [11] | outcome [12] | outcome [13] | outcome [14] | outcome [15] | outcome [16] | outcome [17] | outcome [18] | outcome [19] | outcome [20] | outcome [21] | outcome [22] | outcome [23] | outcome [24] | outcome [25] | outcome [26]
